# Laboratory results from ChEMBL document CHEMBL4513216, “Probing the Open Global Health Chemical Diversity Library for Multistage-Active Starting Points for Next-Generation Antimalarials” (ACS Infect Dis, 2020).
# Screen size: about 65,000 compounds; about 2,100 (3.2%) showed an effect of 50% or more. The median lay at about -52%. The sample as a whole holds a higher share of strong results than the screen did.
# Test system: Plasmodium falciparum
# Experiment: Screen against P. falciparum Asexual Blood Stage (ABS), at 5uM
# Type: functional, Dd2
# Settings: tested at 5 uM
row,Structure (SMILES),INHIBITION [%]
1,COC(=O)N1CCC2(CC1)CC(c1ccccc1)CN(C)C2 (centres undefined),-17.2
2,CN(Cc1ccsc1)C(=O)c1cc2c([nH]c1=O)CCCC2=O,-198
3,C[C@@H]1CN(C2CCN(Cc3nn(C)c4cccc(Cl)c34)CC2)C[C@H](C)O1,-9.68
4,OCCN1CCOC2(CCCN(c3cccc(F)c3)C2)C1 (centres undefined),-22.5
5,c1cnc(N2CCC3(CCN(CC4CCOCC4)CC3)C2)nc1,-30.1
6,Cn1cc(NC(=O)N2CCCC2c2cccnc2)ccc1=O (centres undefined),-8.15
7,CC(NCCN1CCC(N(C)C)CC1)c1ccc(F)cc1N(C)C (centres undefined),58.1
8,Cc1ccc(C2CCCN2CC(=O)N(CCC#N)c2ccccc2)cc1 (centres undefined),62.4
9,Cc1cc(C)n(CC2CCCCN2CC(=O)Nc2c(C)n[nH]c2C)n1 (centres undefined),-116
10,c1ccc(C2Cn3ccnc3CN2Cc2ncc[nH]2)cc1 (centres undefined),-116
11,Cc1ccc2nc(CN3CCCCC3CCn3cccn3)cn2c1 (centres undefined),-63.2
12,O=C(c1cscn1)N1CCCC2(CCN2Cc2cccc(F)c2)C1 (centres undefined),26.8
13,Cn1ccc(C(=O)NC2CCC23CCN(Cc2nccs2)CC3)c1 (centres undefined),-44.3
14,CN(C)c1ccccc1CN1CCCC(N2CCCC2=O)C1 (centres undefined),-44.5
15,N#Cc1cccc(CN2C(=O)C3(CCNCC3)Nc3ccccc32)c1,67.9
16,CC(C)c1nn(C)c(N(C)C)c1CNCc1ccccc1CN(C)C,59.5
17,COc1ccc(CNCCc2ccn(-c3ccccc3)n2)cc1O,67.1
18,Cc1ccc(N2CCCC(NCc3ccc(C)s3)C2)nn1 (centres undefined),-34.1
19,CC1(C)CNC(=O)CN(C(=O)COc2ccccc2)C1,-24.2
20,CC(C)C[C@H](N)C(=O)N1CCSc2ccccc2C1,48
21,O=C(O)C1(Cc2cc(-c3ccc(F)cc3)no2)CCOCC1,-19.8
22,COc1cccc(CNCc2c(C(C)C)nn(C)c2N(C)C)c1,-5.49
23,CCNC(=O)c1cn2cc(-c3ccccc3Cl)n(CC3CC3)c(=O)c2n1,43.7
24,CC1CCN(CC2(O)CCCN(Cc3cccc(F)c3F)C2=O)CC1 (centres undefined),-71.6
25,O=C(c1cccnc1SCc1ccccc1)N1CCOCC1,-36.4
26,Cc1cc(O)ncc1NS(=O)(=O)c1cccc(F)c1F,-123

row,Structure (SMILES),INHIBITION [%]
1,CN(CCC#N)C(=O)Cn1nnnc1C(C)(C)C,-112
2,O=C1CC(NCc2ncc[nH]2)CN1CCc1cccc(Cl)c1 (centres undefined),-17.4
3,CN(C)C(=O)CN1CCCC(c2cncc(-c3cccc(Cl)c3)n2)C1 (centres undefined),49.6
4,Fc1ccccc1CNc1ccnc(C2CCNCC2)c1,66.5
5,O=C(NCC1CCS(=O)(=O)C1)N1CCN(c2cnccn2)CC1 (centres undefined),-123
6,CC1CCCN1C1CCN(C(=O)c2cccc(-c3ccoc3)c2)CC1 (centres undefined),53.6
7,CC(C)n1ccnc1CN1CCCN(C(=O)c2cnc[nH]2)CC1,60.4
8,Nc1ncccc1C(=O)NCc1cccc(Br)c1,-72
9,Cc1cc2n(n1)CCN(c1nc(N)nc3c1CCNCC3)C2,-75.3
10,Cc1noc(C)c1CN1CCN(CCN(C)C)c2ncccc2C1,23.7
11,CC(NCc1ccc(F)cc1)c1ccc(S(C)(=O)=O)cc1 (centres undefined),-28.9
12,CC(C)(C)c1ccc(S(=O)(=O)CCN2CCNC(=O)CC2)cc1,-97.7
13,COc1ccccc1-c1ncc(CN2C[C@@H](N(C)C)[C@H](C(C)C)C2)s1,54.7
14,CN1CCCC2(CCN(S(=O)(=O)c3ccc(-c4cnco4)s3)C2)C1=O (centres undefined),-16.8
15,Cc1cccc(CN2CCCC3(CCN(C4CCSCC4)C3)C2=O)c1 (centres undefined),6.83
16,COc1c(CNCc2ccc(N(C)C)nc2)c(C(C)C)nn1C,-79
17,CC1CCCN(Cc2ccc(C(N)=O)cc2)C1 (centres undefined),-118
18,CCc1cc(C(F)(F)F)n2nc(C3CCCN3C(=O)COC)cc2n1 (centres undefined),-17.9
19,Cn1cc(N2CC3(CCN(Cc4ccoc4)CC3)OCC2=O)cn1,-50.3
20,OC1CCN(c2ccnc(NCCc3ccccc3Cl)n2)CC1,-50.8
21,CN(C)c1ccc(C(=O)N2CCC(c3cc4ncccc4[nH]3)CC2)cc1,55.6
22,CN1CCCN(c2nccc(-c3c[nH]c4ccc(Br)cc34)n2)CC1,43.1
23,COc1c(CNCC(O)c2cccc(F)c2)c(C)nn1C (centres undefined),-92.7
24,NC(=O)C1CCN(C(=O)NCc2cccnc2OCC(F)(F)F)C1 (centres undefined),-75.2
25,N#Cc1cccc(CNc2ccc(F)cc2OCCO)c1,-11
26,O=C(c1cnco1)N1CCC(Cc2cnc3ccccc3c2)CC1,-56.6

row,Structure (SMILES),INHIBITION [%]
1,O=C(Cc1ccco1)N1CCC2(CCOCC2COCC2CC2)CC1 (centres undefined),-30.9
2,CCn1ccnc1CNCC(c1ccc(C)s1)N1CCOCC1 (centres undefined),54.1
3,O=C1CC2(CCCNC2)C(=O)N1Cc1ccc(F)cc1 (centres undefined),-26
4,Cc1cc(N2CCC3(CCCN(CCO)C3=O)C2)nc2ccccc12 (centres undefined),19.1
5,O=C(O)CC(CC(=O)NCCc1ccsc1)c1cccs1 (centres undefined),-112
6,Cn1cnc2c1C(COCC1CC1)CN(Cc1ccc3c(c1)OCO3)C2 (centres undefined),41.1
7,COc1cccc(CN(C)C(=O)c2ccc(NC(C)=O)s2)c1OC,-83.5
8,O=C(O)c1ccc(CC2CCN(Cc3ccc(-c4cc[nH]n4)o3)C2)cc1 (centres undefined),-200
9,COCCCNC1N=C(n2nc(C)cc2C)Nc2sc3c(c21)CCCC3 (centres undefined),46.7
10,COc1cccc(CN(C)C(=O)CN2CC(n3nc(C)cc3C)C2)c1,63.3
11,COc1ccc([C@@H]2CN(Cc3cccnc3N)C[C@H]2N(C)C)cc1,53.9
12,CCc1n[nH]c(C(=O)N2CCN(c3ccc4ccccc4c3)CC2)c1C,-8.02
13,O=C(c1cscn1)N1CCO[C@H]2[C@@H](Oc3ccccn3)CC[C@@H]21,-20.9
14,CC(NCc1cnc(N2CCOCC2)nc1)c1ccc(Cl)s1 (centres undefined),-25.9
15,O=C1OCCN1Cc1ncnn1Cc1c(F)cccc1Cl,-76.9
16,O=C(O)CCCC(=O)Nc1cnn(COc2ccc(F)cc2Cl)c1,-39.2
17,O=C(CO[C@@H]1CC[C@H]2[C@H]1OCCN2Cc1ccccn1)N1CCCC1,-59.6
18,COc1ccccc1CN1CCCC(Cc2nccnc2N)C1 (centres undefined),62.1
19,COc1ccc(CNCCC(=O)N2CCc3sccc3C2)cc1O,36.4
20,CN1CCOC(CNCCOc2ccc(C#N)cc2)C1 (centres undefined),-41.7
21,COc1ccc2c(c1)C(=O)NC1(CC2)CCN(Cc2ccncc2)C1 (centres undefined),-28.2
22,COc1cc2nc(NCc3cc(C)on3)nc(N)c2cc1OC,61.4
23,Cc1cnn(CCNCCCOc2ccc3c(c2)OCO3)c1,50.6
24,c1cc(N2CCC3(COCc4cnc(NCC5CC5)nc43)C2)ncn1 (centres undefined),-14.7
25,O=C(NC1CC1)[C@@H]1CCO[C@@H]2CCN(CC3CCC3)C[C@@H]21,-89.4
26,CN(CCc1ncnn1C1Cc2ccccc2C1)C1CCS(=O)(=O)C1 (centres undefined),-63.2

row,Structure (SMILES),INHIBITION [%]
1,Cc1cc(NC(=O)CCn2nc(C)c3ccccc32)n(C(C)C)n1,-75.1
2,OC(c1ccccc1)C1CCN(Cc2csc(-c3ncccn3)n2)CC1 (centres undefined),-49.1
3,CCn1nc2c(cc1=O)CN(c1ncnc3ccsc13)CC2,17.6
4,COc1c(CNC2CCOc3c(Cl)cccc32)c(C)nn1C (centres undefined),10.1
5,NC(=O)CN1CCC(OCc2ccc(Cl)c(Cl)c2)CC1,32.6
6,CN(Cc1ccccc1CNC(=O)C1CNC(=O)N1)C1CCCCC1 (centres undefined),-35
7,CC(C)c1nc(C2CCCN2Cc2nnc(C3CCC3)o2)no1 (centres undefined),53.5
8,Cc1nc(NC2CCCCC2)cc(C2CCCNC2)n1 (centres undefined),-0.566
9,CCNc1ncc(CN2C[C@@H]3CC[C@H]2CN(C(=O)C2CCC2)C3)cn1,-47.5
10,Cc1cc(-c2nccs2)nc(C2CCN(Cc3ccc(F)cc3)CC2)n1,62.9
11,CN(Cc1noc(C2CC2)n1)C1CCN(Cc2cccc(F)c2F)C1 (centres undefined),26.6
12,COc1ccc2c(c1)C(=O)NC1(CC2)CCN(Cc2cccnc2)C1 (centres undefined),-50.6
13,CC(=O)N1CCC2(CCN(Cc3cccc(F)c3)CC2)CC1,-58.8
14,COCc1ccccc1CNCc1c(C)nn(C)c1N(C)C,-36.8
15,CC(C)c1noc(CN2CCN(C(=O)c3cccnc3O)CC2)n1,-63.3
16,CS(=O)(=O)NCC1CCCCN1Cc1ccccc1C#N (centres undefined),-34.1
17,CC(C)n1nc2c(cc1=O)CN(c1ncnc3ccsc13)CC2,-31
18,Cc1nc2cc(C3CCN(Cc4cccc(F)c4F)C3)nn2c(O)c1C.O=C(O)CC(O)(CC(=O)O)C(=O)O (centres undefined),59.6
19,CCN(C(=O)CN1CCCC1c1ccc(OC)cc1)c1ccccc1 (centres undefined),18.8
20,O=C(CCCNC(=O)c1cnccn1)Nc1ncc[nH]1,-63.2
21,O=C(O)Cn1nc(C2CC2)c2c(-c3ccc(F)cc3)ccnc21,-143
22,CCN1CCN(c2ccc(F)cc2C(C)NCc2nc(C)no2)CC1 (centres undefined),7.98
23,CC(Nc1cnn(C)c(=O)c1Cl)c1ccc(F)cc1 (centres undefined),-75.2
24,O=C(NC1CC1)N1CCc2ccc(=O)n(CCN3CCCC3)c2CC1,-113
25,COc1cc(N2C[C@@H]3COC[C@]3(COc3ncccc3F)C2)ncn1,-25.8
26,Cc1cc(C2CCCN(CC(=O)N3CCCc4ccccc43)C2)n[nH]1 (centres undefined),-8.74
